Results reported in PubChem BioAssay (NCATS).
Several values for one entry are separate records, joined by “and”; a condition that tells them apart may be missing. Identical values can stand only once. Records with an inconclusive call do not appear. A structure can be active in one record and inactive in another. Activity calls are given as the source filed them. Calls come from the whole dose curve; as a rule, active = well fitted curve in the direction sought with a large enough effect; inconclusive = small, poorly fitted or top-dose-only effect, or another doubt; inactive = no such curve, though single readings can be large; an effect the other way counts as inactive or inconclusive.

Assays:
[1] = Viability qHTS for spleen associated tyrosine kinase inhibitor (SYKi) naive MV4-11 cells (AID 1963823); note: nearly all actives have a fitted effect of over 40% in size
Summary of the method: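 Cells: MV4-11, SYK inhibitor naive, 500 per well. Treatment: library compounds, 72 hr, 37 C, 5% CO2. Read-out: CellTiter-Glo luminescence after 10 min RT.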

[2] = Viability qHTS for spleen associated tyrosine kinase inhibitor (SYKi) drug resistant MV4-11 cells (AID 1963824); note: nearly all actives have a fitted effect of over 35% in size
Summary of the method: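 SYK inhibitor-resistant MV4-11 AML cells, 500 per well, added to predispensed compounds and incubated 72 hr at 37 C, 5% CO2. Viability measured by CellTiter-Glo luminescence after 10 min at room temperature.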

[3] = Quantitative highthroughput screen to assess conditional lethalithy of NOMO1 cells grown in RPMI1640 with untreated serum (RPMI+s) (AID 1963876); note: nearly all actives have a fitted effect of over 35% in size;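 for Viability: 100% = DMSO wells and 0% = empty wells without cells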
Summary of the method: (§1)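 Each medium arm—HPLM with 10% dialyzed FBS, or RPMI1640 with 5 mM glucose and 10% untreated or dialyzed FBS—was screened against an 11-point, 3-fold compound titration for 48 h at 37 °C, with CellTiter-Glo luminescence as endpoint.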

[4] = Quantitative highthroughput screen to assess conditional lethalithy of NOMO1 cells grown in RPMI1640 with dialyzed fetal bovine serum (RPMI+ds) (AID 1963877); note: nearly all actives have a fitted effect of over 30% in size;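 for Viability: series mostly up to about 46 µM; 100% = DMSO control wells and 0% = empty wells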
Summary of the method: as §1

[5] = Quantitative highthroughput screen to assess conditional lethalithy of P12 Ichikawa cells grown in RPMI1640 with dialyzed fetal bovine serum (RPMI+ds) (AID 1963880); conditions: Potency: P12-Ichikawa viability; note: nearly all actives have a fitted effect of over 35% in size;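 for Viability: 100% = DMSO wells and 0% = empty wells on each plate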
Summary of the method: as §1

[6] = Quantitative highthroughput screen to assess conditional lethalithy of P12 Ichikawa cells grown in RPMI1640 with untreated serum (RPMI+s) (AID 1963881); conditions: Potency: viability; note: nearly all actives have a fitted effect of over 35% in size;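 for Viability: series mostly up to about 46 µM; 100% = DMSO wells and 0% = empty wells without cells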
Summary of the method: as §1

[7] = Quantitative highthroughput screen to assess conditional lethalithy of SEM cells grown in Human Plasma-Like Medium with dialyzed fetal bovine serum (HPLM+ds) (AID 1963882); note: nearly all actives have a fitted effect of over 35% in size; for Viability: series mostly up to about 46 µM
Summary of the method: as §1

[8] = Quantitative highthroughput screen to assess conditional lethalithy of SEM cells grown in RPMI1640 with unreated serum (RPMI+s) (AID 1963883); note: nearly all actives have a fitted effect of over 35% in size;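 for Viability: 100% = DMSO wells and 0% = empty wells without cells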
Summary of the method: as §1

[9] = Quantitative highthroughput screen to assess conditional lethalithy of SEM cells grown in RPMI1640 with dialyzed fetal bovine serum (RPMI+ds) (AID 1963884); note: nearly all actives have a fitted effect of over 35% in size;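 for Viability: series mostly up to about 46 µM; 100% = DMSO control wells and 0% = empty wells without cells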
Summary of the method: as §1

[10] = Cellular viability qHTS for adrenocortical cancer (ACC) cell line SW-13 (AID 1963989); conditions: SW-13 ACC cells viability, CellTiter-Glo, 48 h; activity (max response): stronger effect = lower value; note: nearly all actives have a fitted effect of over 65% in size;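 for activity (max response): cells grown in serum-free medium with ITS supplement; % is set by controls: 0 for no effect and ±100 for the full control effect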
Summary of the method: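 Compound titrations (up to 46 uM final, in DMSO) were applied to SW-13 cells for 48 h at 37C/5% CO2. Reading used CellTiter-Glo after 20 min at room temperature; fitted curves yielded IC50 and efficacy.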

[11] = Cellular viability qHTS for adrenocortical cancer (ACC) cell line NCI-H295R (AID 1963990); note: nearly all actives have a fitted effect of over 60% in size
Summary of the method: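 Readout: CellTiter-Glo luminescence, 20 min RT. Exposure: 48 h, 37C/5% CO2. Cells: NCI-H295R, ITS-DMEM serum-free. Range: up to 46 uM. Analysis: 4PL fit, IC50 plus efficacy.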

[12] = Quantitative highthroughput screen to assess conditional lethalithy of P12 Ichikawa cells grown in Human Plasma-Like Medium with dialyzed fetal bovine serum (HPLM+ds) (AID 1963879); conditions: Potency: viability; note: nearly all actives have a fitted effect of over 35% in size; for Viability: series mostly up to about 46 µM
Summary of the method: as §1
Potency is the fitted concentration of half-maximal effect.

Compound | Potency [1] | Potency [2] | Potency [3] | Potency [4] | Potency [5] | Potency [6] | Potency [7] | Potency [8] | Potency [9] | Potency [10] | Potency [11] | activity (max response) [10] | Potency [12]
Cc1nc(Nc2n[nH]c3c2CN(C(=O)N[C@H](CN(C)C)c2ccccc2)C3(C)C)c2sccc2n1 | 13.2 nM (active) | 11.8 nM (active) | 1.32 µM (active) | 3.72 µM (active) | 1.48 µM (active) | 1.66 µM (active) | 0.743 µM (active) | 0.332 µM (active) | 1.18 µM (active) | 3.16 µM (active) | 28.2 µM (active) |  | 
O=c1c(O)c(-c2ccc(O)c(O)c2)oc2cc(O)cc(O)c12 | 23.7 µM (active) and inactive | inactive and 16.4 µM (active) | inactive | inactive |  | inactive | inactive |  |  |  | inactive | -23.2% (inactive) and 14.3% (inactive) | 
CC(C)Oc1cc(Nc2nc(N[C@@H](C)c3ccc(F)cn3)ncc2Cl)[nH]n1 | 58 nM (active) | 372 nM (active) and 46.1 nM (active) | 0.935 µM (active) | 0.833 µM (active) |  |  |  | 0.526 µM (active) | 0.332 µM (active) |  | inactive | -7.04% (inactive) | 0.833 µM (active)
N#Cc1c(N(CC(=O)O)CC(=O)O)sc(C(=O)O)c1CC(=O)O | inactive | inactive | inactive | inactive |  |  | 13.2 µM (active) |  |  |  | inactive | 0.42% (inactive) | 
NC1(Cc2ccc(Cl)cc2)CCN(c2ncnc3[nH]ccc23)CC1 | 3720 nM (active) | 5250 nM (active) | 10.5 µM (active) | 9.35 µM (active) |  |  | 6.62 µM (active) | 5.26 µM (active) | 7.43 µM (active) |  | 20 µM (active) |  | 
Cc1cnc(Nc2cccc(CN3CCOCC3)c2)nc1Nc1cccc(S(=O)(=O)NC(C)(C)C)c1 | 93.4 nM (active) | 186 nM (active) | inactive | inactive |  | inactive |  |  |  |  | inactive | -8.11% (inactive) | 
COc1cc(C)c(Sc2cnc(NC(=O)c3ccc(CNC(C)C(C)C)cc3)s2)cc1C(=O)N1CCN(C(C)=O)CC1 (configuration not stated) | 5.25 µM (active) and 5.17 µM (active) | 7.42 µM (active) and 8.2 µM (active) | inactive | inactive |  | inactive | 7.43 µM (active) | 5.26 µM (active) | 5.26 µM (active) | 17.8 µM (active) |  |  | inactive
CC(C)c1cnn2c(NCc3ccccc3)cc(NCCCCCCN)nc12 | 16600 nM (active) | 14800 nM (active) | inactive | inactive | inactive | inactive | inactive | inactive | inactive |  | 25.1 µM (active) |  | 
COc1cc(Nc2nc3ccccc3nc2NS(=O)(=O)c2ccc(NC(=O)c3ccc(C)c(OC)c3)cc2)cc(OC)c1 | 18600 nM (active) | 18600 nM (active) | inactive | 7.43 µM (active) | 14.8 µM (active) |  |  |  |  |  | inactive |  | 5.9 µM (active)
COc1ccc2c(Oc3ccc(NC(=O)c4c(C)n(CC(C)(C)O)n(-c5ccccc5)c4=O)nc3)ccnc2c1 | 166 nM (active) | 332 nM (active) | inactive | inactive |  |  |  |  |  |  | inactive | -3.94% (inactive) | inactive
COc1ccc(-n2nc(C(N)=O)c3c2C(=O)N(c2ccc(N4CCCCC4=O)cc2)CC3)cc1 | inactive | inactive | 0.118 µM (active) | 0.235 µM (active) | 2.96 µM (active) | 2.64 µM (active) | inactive | inactive | inactive |  | inactive | -9.7% (inactive) | 
CCCCOc1ccc(CC(=O)NO)cc1 | inactive and 14.8 µM (active) | inactive and 18.6 µM (active) | inactive | inactive |  |  |  |  |  |  | inactive | -10.9% (inactive) | 
CC(=O)CC(c1ccccc1)c1c(O)c2ccccc2oc1=O (configuration not stated) | inactive | inactive | inactive | inactive | inactive | inactive | inactive |  | inactive |  |  | -5.83% (inactive) and 0.968% (inactive) | 
Oc1ccc(OCc2ccccc2)cc1 | 5900 nM (active) | inactive and 8.33 µM (active) | inactive | 18.7 µM (active) |  | 3.72 µM (active) |  |  |  |  | inactive | 12.2% (inactive) | 7.43 µM (active)
COc1ccc2c(c1)c(C1=C(c3c[nH]c4ccccc34)C(=O)NC1=O)cn2CCCN(C)C | 148 nM (active) | 332 nM (active) | inactive | inactive |  | inactive |  |  |  | 15.8 µM (active) |  |  | inactive
COc1cc(F)c(F)c(Nc2ccc(I)cc2F)c1NS(=O)(=O)C1(C[C@H](O)CO)CC1 | 332 nM (active) | 525 nM (active) | inactive | inactive |  | inactive |  | 20.9 µM (active) |  |  | 20 µM (active) |  | 
CC(C(=O)O)c1cccc(C(=O)c2ccccc2)c1 (configuration not stated) | inactive | inactive | inactive | inactive | inactive | inactive | inactive | inactive |  |  | inactive | 3.98% (inactive) and 6.3% (inactive) | 
